31 compounds from ChEMBL document CHEMBL3433997, “St. Jude Leishmania screening dataset” (2016) can be followed below.

What all share (format): functional
For assay [1], the target named is Solute carrier family 2, facilitated glucose transporter member 1 (Homo sapiens) (UniProt P11166). The assay can be described thus: ST_JUDE_LEISH: Cytotoxicity at 2uM final concentration against transgenic Leishmania Mexicana promastigotes LmGLUT1 that are glucose transport deficient and complemented with the human glucose transporter GLUT1. Activity is measured by DNA content using SYBR green in vitro.

Assay [2] concerns the target Hexose transporter 1 (Plasmodium falciparum) (UniProt O97467). The experiment in a line: ST_JUDE_LEISH: Cytotoxicity at 2uM final concentration against transgenic Leishmania Mexicana promastigotes LmPfHT that are glucose transport deficient and complemented with the Plasmodium falciparum hexose transporter. Activity is measured by DNA content using SYBR green in vitro.

The target of assay [3] is Glucose transporter (Leishmania mexicana) (UniProt O61059). The assay can be described thus: ST_JUDE_LEISH: Cytotoxicity at 2uM final concentration against transgenic Leishmania Mexicana promastigotes LmGT2 that are glucose transport deficient and complemented with the L. Mexicana glucose transporter 2. Activity is measured by DNA content using SYBR green in vitro.

The structures appear in SMILES notation. “And” between values parts separate entries of the source, which are not always exact repeats. Equal entries are not always repeated.

Solute carrier family 2, facilitated glucose transporter member 1 (Homo sapiens), sequence (P11166 whole entry): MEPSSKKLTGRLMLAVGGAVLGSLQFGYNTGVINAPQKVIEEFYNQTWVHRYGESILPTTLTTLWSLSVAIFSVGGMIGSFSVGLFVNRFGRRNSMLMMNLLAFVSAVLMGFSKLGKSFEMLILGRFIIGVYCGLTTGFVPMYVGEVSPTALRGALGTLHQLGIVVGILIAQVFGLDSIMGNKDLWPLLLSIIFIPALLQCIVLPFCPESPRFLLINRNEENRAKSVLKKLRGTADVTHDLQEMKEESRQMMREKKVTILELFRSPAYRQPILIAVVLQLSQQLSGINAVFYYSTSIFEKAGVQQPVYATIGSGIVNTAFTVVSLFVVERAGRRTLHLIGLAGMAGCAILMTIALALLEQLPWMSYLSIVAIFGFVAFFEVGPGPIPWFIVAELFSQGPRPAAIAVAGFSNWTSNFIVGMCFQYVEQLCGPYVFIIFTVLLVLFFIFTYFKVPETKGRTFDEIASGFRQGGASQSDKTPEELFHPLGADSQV

As to `N#Cc1ccc(N(CC(=O)NCCc2ccc(F)cc2)CC2CC2)c2ccccc12`, the inhibition – broadly, the change of the read-out against control, counted positive when it falls – in assay [1] was -0.35%; in assay [2], -0.59%; in assay [3], 1.47%.

On to `CNC(=O)c1ccc2[nH]cc(C3CCN(CC4CCC(NC(=O)/C=C/c5ccccc5Cl)CC4)CC3)c2c1` (stereo not drawn), for which the inhibition in assay [1] stood at 10.8%; in assay [2], 9.61%; in assay [3], 8.45%.

Consider `COc1cc(NC(=O)c2nn(CCCN3CCC4(CC3)C(=O)NCN4c3ccccc3)cc2-c2ccc(Cl)c(Cl)c2)cc(OC)c1OC`, for which the inhibition in assay [1] is -0.06%; in assay [2], 8.62%; in assay [3], 0.13%.

`CSc1nccc(-c2ccc(S(=O)(=O)NC3CCC(CN4CCC(c5c[nH]c6ccccc56)CC4)CC3)s2)n1` (stereo not drawn): the inhibition in assay [1] was 2.14% and 2.23%; in assay [2], 0.65% and 1.79%; in assay [3], 2.7% and 0.3%.

Turning to `CC[C@H]1CN2CC[C@H]1C[C@H]2[C@H](O)c1cc(-c2cccc(C)c2)nc2ccc(OC)cc12`, the inhibition came out at 3.99% in assay [1], 2.64% in assay [2] and 4.03% in assay [3].

For `Cc1cc(C2CCCCN2C)ccc1-c1ccc(C(=O)N2CCc3cc4c(cc32)C2(CCN(C)CC2)CO4)cc1` (stereo not drawn), the inhibition came to 3.41% in assay [1], 0.31% in assay [2] and 1.11% in assay [3].

For `O=C(/C=C/c1ccc(Cl)c(Cl)c1)N1CCC(CN2CCC(c3c[nH]c4ccccc34)C(O)C2)CC1` (stereo not drawn), the inhibition was found to be 7.48% in assay [1], 2.3% in assay [2] and 0.72% in assay [3].

Take `Cc1cccc(N2CCN(Cc3cc(Cl)ccc3O)CC2)c1C`: the inhibition in assay [1] turned out to be 0.93%; in assay [2], 1.18%; in assay [3], 3.25%.

Take `CC[C@H]1CN2CC[C@H]1C[C@H]2[C@H](O)c1cc(-c2ccccc2F)nc2ccc(OC)cc12`: the inhibition came to 0.68% in assay [1], 1.58% in assay [2] and 0.34% in assay [3].

As for `O=C(NC1CCC(CN2CCC(c3c[nH]c4ccccc34)CC2)CC1)c1cc2ccccc2s1` (stereo not drawn), the inhibition in assay [1] is -1.97% and 2.46%; in assay [2] it was 0.46% and 1.62%; in assay [3], -5.56% and 1.62%.

Consider `CCCCCc1cc(O)c2c(c1)OC(C)(C)CC2C1=CCN(Cc2cccnc2)CC1` (stereo not drawn), for which the inhibition is -0.46% in assay [1], 1.05% in assay [2] and 0.25% in assay [3].

For `C=C[C@H]1CN2CC[C@H]1C[C@H]2[C@H](O)c1ccnc2ccccc12`, the inhibition in assay [1] came out at 0.68%; in assay [2] it was 1.87%; in assay [3], 1.5%.

Take `CCCc1c(C(=O)NC2CCC(CN3CCC(c4c[nH]c5ccccc45)CC3)CC2)cnn1-c1ccccc1` (stereo not drawn): the figures for the inhibition in assay [1], in assay [2] and in assay [3] were 3.14%, 1.15% and 1.83%, respectively.

In the case of `CC(Cc1ccc(OCCOc2ccccc2)cc1)NCC(O)c1cccc(C(F)(F)F)c1` (stereo not drawn), the inhibition came to 1.79% in assay [1], 3.83% in assay [2] and 4.17% in assay [3].

`O=C(Cc1c(-c2ccccc2)[nH]c2ccccc12)NC1CCC(CN2CCC(c3c[nH]c4ccccc34)CC2)CC1` (stereo not drawn): the inhibition in assay [1] turned out to be 4.32%; in assay [2], 4%; in assay [3] it was 2.03%.

As to `O=C(C=Cc1ccccc1C(F)(F)F)NC1CCC(CN2CCC(c3c[nH]c4ccccc34)CC2)CC1` (stereo not drawn), the inhibition in assay [1] is 8.82% and 9.04%; in assay [2], 5.1% and 5.78%; in assay [3], 5.23% and 4.7%.

Consider `O=C(Nc1ccccc1C(F)(F)F)NC1CCC(CN2CCC(c3c[nH]c4ccccc34)CC2)CC1` (stereo not drawn), for which the inhibition in assay [1] was 7.14% and 3.61%; in assay [2], 4.94% and 7.06%; in assay [3] it was 2.99% and -1.24%.

In the case of `NCc1cccc(-c2cccc(CN(C(=O)Nc3ccccc3)C3CCN(Cc4ccccc4)CC3)c2)c1`, the inhibition in assay [1] was 7.36%; in assay [2], 6.75%; in assay [3], 6.25%.

As to `CC(=O)C1(c2ccccc2)CCN(CCC2(c3ccc(Cl)c(Cl)c3)CN(C(=O)c3cccc(Cl)c3)CCO2)CC1` (stereo not drawn), the figures for the inhibition in assay [1], in assay [2] and in assay [3] were -0.25%, -2.92% and -1.43%, respectively.

For the compound `Cn1c(C2CC3CCC(C2)N3CC2CCC(NC(=O)/C=C/c3ccc(Cl)c(Cl)c3)CC2)nc2ccccc21` (stereo not drawn), the inhibition came to 4.11% in assay [1], 3.19% in assay [2] and 2.69% in assay [3].

For the compound `O=C(Nc1ccc(Oc2ccccc2)cc1)N1CCC(CN2CCC(c3c[nH]c4ccccc34)CC2)CC1`, the inhibition was 1.64% in assay [1], 2.58% in assay [2] and -1.12% in assay [3].

With `CNCC(O)c1cc(Cl)c(Cl)cc1C` (stereo not drawn), the results for the inhibition in assay [1], in assay [2] and in assay [3] were 1.72%, 0.44% and -1.56%, respectively.

Take `Cc1[nH]c2c(C)cc(NS(C)(=O)=O)cc2c1C1CCN(CC2CCN(C(=O)/C=C/c3ccc(Cl)c(Cl)c3)CC2)CC1`: the results for the inhibition in assay [1], in assay [2] and in assay [3] were 1.48%, 3.63% and 4.65%, respectively.

As for `Cc1cc(N)nc2cc(CNCCc3ccccc3Br)ccc12`, the results for the inhibition in assay [1], in assay [2] and in assay [3] were 0.26%, 0.02% and -0.67%, respectively.

For `COc1nc(N)ncc1C(=O)NC1CN2CCC1CC2` (stereo not drawn), the inhibition turned out to be 7.43% in assay [1], 6.98% in assay [2] and 7.08% in assay [3].

On to `O=C(/C=C/c1ccc(Cl)cc1Cl)NC1CCC(CN2CCC(c3c[nH]c4ccccc34)CC2)CC1` (stereo not drawn), for which the inhibition was found to be 10.9% in assay [1], 13.1% in assay [2] and 9.99% in assay [3].

As to `O=C(C=Cc1cccc(Cl)c1Cl)NC1CCC(CN2CCC(c3c[nH]c4ccccc34)CC2)CC1` (stereo not drawn), the inhibition in assay [1] is 9.75% and 1.21%; in assay [2], 23.6% and 3.22%; in assay [3], 11.8% and -0.36%.

In the case of `COc1ccc(CCNCc2ccc3nc(N)c(C)cc3c2)cc1`, the inhibition was determined as 0.92% in assay [1], 2.14% in assay [2] and 3.68% in assay [3].

As to `CC[C@H]1CN2CC[C@H]1C[C@H]2[C@H](O)c1cc(-c2ccc(C)cc2)nc2ccc(OC)cc12`, the inhibition is 1.44% in assay [1], 0.47% in assay [2] and -0.1% in assay [3].

Consider `COC(C(=O)OCCC1CCCN1C)(c1ccccc1)c1ccccc1` (stereo not drawn), for which the results for the inhibition in assay [1], in assay [2] and in assay [3] were -0.93%, -0.75% and -4.58%, respectively.

Turning to `Cc1[nH]c2ccc(NS(C)(=O)=O)cc2c1C1CCN(CC2CCN(C(=O)/C=C/c3ccc(Cl)c(Cl)c3)CC2)CC1`, the inhibition is -0.42% in assay [1], 1.08% in assay [2] and -0.21% in assay [3].
